# From PubChem BioAssay
# Sampled rows, rich in hits. Any-hit rate of the full collection: about 1.1%.
# Tb PFK inh-1: T. brucei PFK enzyme inhibition | 330,000 compounds, 0.17% hits | Potency, µM (titrated, usually from 57.5 µM), without a hit: at the highest dose activity, negative = inhibition, hits mostly inhibitors | T. brucei PFK, ADP-Glo luminescence | O15648;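 further: potency means the concentration at half of the fitted maximal effect; 0% = uninhibited 1x PFK enzyme wells and -100% = no-enzyme wells; nearly all actives have a fitted effect of over 60% in size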
#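 Luminescent ADP detection (ADP-Glo, two-step: ATP depletion then ADP-to-ATP conversion for luciferase) reported PFK activity after 45 min room-temperature reaction of 1.25 nM enzyme with 0.5 mM F6P and 0.1 mM ATP at pH 8.0.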
# VDR inhibitor: inhibitors of human vitamin D receptor; P11473; VDR-SRC2-3 peptide fluorescence polarization, 2 h; Potency, µM, inactives show max response, negative = inhibition, usual class: inhibitors; 400,000 compounds, 0.93% hits; AID 504847; further: potency means the concentration at half of the fitted maximal effect; on the % scale 0 is the no-effect control and ±100 the full control effect
# Target sequence (P11473 whole entry, looked up): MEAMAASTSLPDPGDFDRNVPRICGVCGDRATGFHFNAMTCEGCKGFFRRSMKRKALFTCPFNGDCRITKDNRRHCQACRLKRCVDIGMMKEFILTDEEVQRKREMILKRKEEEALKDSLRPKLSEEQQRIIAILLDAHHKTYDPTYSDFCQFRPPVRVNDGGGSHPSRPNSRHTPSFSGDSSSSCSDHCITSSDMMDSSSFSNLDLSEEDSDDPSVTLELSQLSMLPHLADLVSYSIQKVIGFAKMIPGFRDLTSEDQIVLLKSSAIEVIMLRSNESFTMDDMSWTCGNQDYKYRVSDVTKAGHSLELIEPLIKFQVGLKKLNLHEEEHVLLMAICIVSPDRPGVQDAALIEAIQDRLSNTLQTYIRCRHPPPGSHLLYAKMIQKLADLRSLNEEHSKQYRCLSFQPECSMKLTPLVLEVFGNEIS
#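 Signal is fluorescence polarization, reporting how far test compounds block the interaction of VDR with the SRC2-3 coregulator peptide after a 2 h room-temperature incubation.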
# Pin1 inh: human Pin1 inhibition | Q13526 | Pin1 FP peptide displacement, HiFluor488, 10 min | Potency, µM (highest dose often 115 µM), without a hit: top-dose activity, negative = inhibition, hits mostly inhibitors | 390,000 compounds, 0.009% hits; active means well fitted inhibition curve with a large enough effect in the polarisation, with a control signal flat, not every such curve was filed as active; inconclusive means small, poorly fitted or top-dose-only effect, or effect the other way, or a change in a side signal; inactive means no such curve, though single readings can be large or run the other way; the % refers to the polarisation; further: potency means the concentration at half of the fitted maximal effect; on the % scale 0 is the no-effect control and ±100 the full control effect
# Target sequence (Q13526 whole entry, looked up): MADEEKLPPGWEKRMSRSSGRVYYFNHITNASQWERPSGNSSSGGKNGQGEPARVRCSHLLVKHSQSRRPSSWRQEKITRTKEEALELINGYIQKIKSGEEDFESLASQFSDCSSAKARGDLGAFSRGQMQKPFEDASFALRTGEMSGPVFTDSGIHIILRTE
# PGK inhibitor: inhibitors of T. brucei phosphoglycerate kinase; 380,000 compounds, 0.043% hits; PGK/GAPDH coupled, Kinase-Glo luminescence, 60 min; Potency, µM (series often up to 57.5 µM), without a hit: at the highest dose activity change, negative = inhibition, usual class: inhibitors; further: potency means the concentration at half of the fitted maximal effect; on the % scale 0 is the no-effect control and ±100 the full control effect; nearly all actives have a fitted effect of over 60% in size
#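 Recombinant glycosomal PGK reaction used 1,3-bisphosphoglycerate generated in-well by GAPDH (100nM final) in 100mM TEA pH 7.6, 5mM MgCl2, 0.01% Tween-20. After 60 minutes at room temperature, ATP was read by Kinase-Glo Plus luminescence end-point.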
# GLS inh: inhibitors of human glutaminase (GLS); GLS enzymatic activity, qHTS titration; 410,000 compounds, 0.21% hits; Potency, µM (top dose mostly 45.5 µM), inactives show at the highest dose activity change, negative = inhibition, hits mostly inhibitors; O94925; further: potency means the concentration at half of the fitted maximal effect; on the % scale 0 is the no-effect control and ±100 the full control effect
#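 Human kidney-isoform GLS in 45 mM KH2PO4 pH 8.2, 0.02% Tween-20, with compound, started with 1mM L-Glutamine (added stock). Glutamate oxidase/HRP/Amplex red coupled fluorescence read at start and after 30 min at RT.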
# Tb PFK KinaseGlo: Tb phosphofructokinase inhibition, orthogonal luminescence; Tb PFK enzyme, ATP depletion, Kinase-Glo Plus luminescence; 1,100 compounds, 47% hits; AID 504636; shares compounds with Tb PFK inh-1; Potency, µM (top dose mostly 57.5 µM), for the others: at the top dose inhibition; calls by dose curve; further: potency means the concentration at half of the fitted maximal effect; nearly all actives have a fitted effect of over 60% in size
# Tb PFK inh-2: T. brucei PFK enzyme inhibition, hit validation | 1,100 compounds, 41% hits | shares compounds with Tb PFK inh-1 | AID 504637 | purified T. brucei PFK, ADP-Glo luminescence, 45 min | Potency, µM (top dose mostly 57.5 µM), for the others: at the highest dose activity change, negative = inhibition, hits mostly inhibitors;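 further: potency means the concentration at half of the fitted maximal effect; plate controls were full PFK enzyme control for no effect and no enzyme control for full effect; nearly all actives have a fitted effect of over 60% in size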
# USP1-UAF1 confirm: blocks human USP1/UAF1 cleavage of Ub-Rhodamine; Potency, µM (highest dose often 114 µM), for the others: top-dose activity change, negative = inhibition, actives largely listed as inhibitors; 50 compounds, 50% hits; shares compounds with VDR inhibitor; Ub-Rhodamine cleavage, fluorescence kinetic read; AID 540327
# VDR confirm: inhibits human vitamin D receptor, primary hit validation; shares compounds with VDR inhibitor; VDR-coactivator inhibition assay, qHTS confirmation; Potency, µM, hits mostly inhibitors; 840 compounds, 89% hits; AID 602199; further: potency means the concentration at half of the fitted maximal effect
# VDR FP: confirmation of human VDR-coactivator binding inhibitors, fluorescein label. shares compounds with VDR inhibitor. VDR-coactivator binding, fluorescein fluorescence polarization. Potency, µM (titrated, usually from 57.1 µM), for inactives: at the top dose activity change, negative = inhibition, hits mostly inhibitors. 840 compounds, 48% hits. AID 602200; further: potency means the concentration at half of the fitted maximal effect
# VDR bla: confirmation of human vitamin D receptor inhibitors in reporter cells; shares compounds with VDR inhibitor; VDR beta-lactamase reporter cells, FRET ratio; cells co-treated with VDR agonist LG190178; Potency, µM (doses to about 46.1 µM), without a hit: at the highest dose activity change, negative = inhibition, actives largely listed as inhibitors; 840 compounds, 23% hits; AID 602202; further: potency means the concentration at half of the fitted maximal effect; on the % scale 0 is the no-effect control and ±100 the full control effect
# VDR cytotox: counter-screen for vitamin D receptor inhibitors: cytotoxicity. shares compounds with VDR inhibitor. cytotoxicity counter-screen, cell viability, qHTS. Potency, µM (titrated, usually from 48.3 µM), for inactives: top-dose activity change, negative = cytotoxicity, most hits filed as cytotoxic. 840 compounds, 18% hits. AID 602204;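 further: potency means the concentration at half of the fitted maximal effect; plate controls were DMSO for no effect and high-concentration cycloheximide for full effect; nearly all actives have a fitted effect of over 75% in size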
# GLS confirm: confirmation of human glutaminase inhibitors. shares compounds with GLS inh. biochemical glutaminase enzyme inhibition assay. Potency, µM (highest dose often 46.1 µM), without a hit: top-dose activity change, negative = inhibition, most hits filed as inhibitors. 35 tested, under 10 active. AID 624261; calls by dose curve
# GLS HRP counter: coupled enzyme interference in glutaminase inhibitor counterscreen; shares compounds with GLS inh; HRP/glutamate oxidase coupled Amplex Red fluorescence counterscreen; activity change, negative = inhibition, % at 46.1 µM; 35 tested, under 10 active
# HEK293 tox: counter-screen for glutaminase inhibitors: HEK-293 cytotoxicity; shares compounds with GLS inh; HEK-293 viability, CellTiter-Glo luminescence, 24 h; activity change, negative = cytotoxicity, % at 46.1 µM; 35 tested, under 10 active
# The depositor's hits bear a star; i = inactive; ? = inconclusive; · = no result shown; [ ] = dose if it differs, or a comment. Unless noted, the call rests on the fitted dose curve; in most records, active means well fitted curve in the direction sought with a large enough effect; inconclusive means small, poorly fitted or top-dose-only effect, or another doubt; inactive means no such curve, though single readings can be large; an effect the other way counts as inactive or inconclusive.
SMILES,Tb PFK inh-1,VDR inhibitor,Pin1 inh,PGK inhibitor,GLS inh,Tb PFK KinaseGlo,Tb PFK inh-2,VDR confirm,VDR FP,VDR bla,VDR cytotox,others
COc1ccc(N2C(=O)/C(=C/C=C/c3ccccc3[N+](=O)[O-])C(=O)NC2=S)cc1,25.6%,22.4µM*,·,-9.4%,-31.7%,·,·,3.36*,?,?,-20.8%,
CN1CCN(C(=O)c2sc(=S)n(-c3ccccc3)c2N)CC1,10.7µM*,44.7µM*,-10.2%,-4.1%,0.5%,3.79µM*,5.36µM*,10.6*,?,-4.7%,-4.5%,
CCOc1ccc(N2C(=O)NC(=O)/C(=C\c3cc(OC)c(OC)cc3[N+](=O)[O-])C2=O)cc1,1.3%,31.6µM*,?,i,-14.8%,·,·,16.8*,12.6µM*,25.8%,5.5%,
COc1ccc(N2C(=O)/C(=C/c3cccs3)C(=O)NC2=S)cc1,3.0%,-2.1%,?,-3.3%,-1.4%,·,·,·,·,·,·,
COC(=O)C1=Nc2ccccc2/C1=C\c1c(O)n(-c2ccc(OC)cc2)c(=O)[nH]c1=O,-3.1%,?,48.1%,-3.2%,-4.2%,·,·,·,·,·,·,
COC(=O)C1=Nc2ccccc2/C1=C\c1c(O)n(-c2ccc(Br)cc2)c(=O)[nH]c1=O,9.0%,79.4µM*,?,-5.7%,?,·,·,21.2*,?,29.6%,-8.9%,
Cc1ccc(NC(=O)CN2C(=O)CN=C(c3ccccc3)c3ccccc32)c(C)c1,·,-15.9%,-4.5%,4.9%,4.6%,·,·,·,·,·,·,
O=C(O)c1ccccc1NS(=O)(=O)c1cccc(-n2sc3ccccc3c2=O)c1,2.39µM*,10µM*,5.3%,-3.0%,7.08µM*,12µM*,23.9µM*,·,·,·,·,GLS confirm=5.17µM*;GLS HRP counter=11.1;HEK293 tox=8.4
COc1cc(N[C@@H](C)CCCN)c2ncccc2c1,·,4.6%,·,·,8.0%[20 µM],4.0%,-5.3%,·,·,·,·,USP1-UAF1 confirm=20µM*
